# About 2,700 (4%) of roughly 68,000 compounds showed an effect of 50% or more. Many of the other results were omitted from the sample, so strong results are more common in it than they were.
# Tested on: Plasmodium berghei
# Assay: Screen against P. berghei liver stage (PbLuc), transformed with Luciferase, at 2uM
# Type: functional, HepG2
# Conditions: tested at 2 uM
row,Compound,INHIBITION [%]
1,CN1CCS(=O)(=O)[C@@H]2CCN(C(=O)c3ccccc3)CC[C@@H]21,71.83
2,CC1(NC(=O)CC2CCc3ccccc32)CCOCC1 (stereo unspecified),60.15
3,CC(=O)NC1CCCN(C(=O)Nc2nnc(C(C)C)s2)C1 (stereo unspecified),20.14
4,Cn1cc(C(=O)O)c(-c2ccc(F)cc2F)n1,31.51
5,NC(=O)N1CCCN(CC(=O)NCCc2c(F)cccc2F)CC1,19.12
6,CCOc1ccc(C(F)(F)F)cc1NC(=O)NCc1noc(C)n1,-40.82
7,CCCNC(=O)N1CCN(Cc2cc(C)no2)CC1,26.4
8,COCC(O)CN1CCC(NC(=O)c2cccc(C)c2)CC1 (stereo unspecified),2.32
9,Cc1ccc(CN2CCc3nnc(CN4CCCC4=O)n3CC2)s1,60.6
10,Cc1nc(CN2CCN(c3nc4c(s3)c(C)nn4C)CC2)cs1,36.88
11,O=C(O)c1cc2c(nc1N1CCOCC1)CCN(C1CCOC1)CC2 (stereo unspecified),-51
12,Cc1noc(C)c1C(=O)N1CC[C@H]2C[C@@H](c3ccncn3)O[C@@H]2C1,1.42
13,CCn1cc(CN2C[C@@H]3CCCN3C[C@H]2CCSC)cn1,-25.95
14,CO[C@H]1CCN(Cc2cnn(C)c2)[C@@H]2CN(Cc3cccnc3)C[C@H]12,39.06
15,O=C(NS(=O)(=O)c1ccccc1C(F)(F)F)c1cccc2c1OCCO2,37.69
16,CCn1cc(NC(=O)C2CCN(Cc3nc(C)c(C)s3)CC2)cn1,-3.36
17,N#Cc1cccc(CN2CCC3(CC(C(=O)NCC4CC4)=NO3)C2)c1 (stereo unspecified),7.35
18,CC[C@@H]1N(Cc2ccccn2)CCC[C@]12CCC(=O)N2CCOC,51.05
19,O=C1NCCCCC1Sc1nnc(C2CC2)n1C1CC1 (stereo unspecified),58.24
20,CN(Cc1nnc(-c2ccco2)o1)C(C(N)=O)c1cccc(F)c1 (stereo unspecified),5.64
21,Cc1ncsc1CN1C[C@@H]2CC[C@H]1CN(Cc1ccccc1)C2,15.68
22,CC(C)CNC(=O)c1cccc(CN2CCc3c(ncn3C)C2)c1,21.43

row,Compound,INHIBITION [%]
1,c1ccc(Cc2noc(CCNC3CCOC4(CCOCC4)C3)n2)cc1 (stereo unspecified),-7.16
2,CCCN(CC)C(=O)c1ncn2c1CN(C)S(=O)(=O)c1ccccc1-2,15.9
3,O=S(=O)(NC1CCC12CCN(CC1CC1)CC2)c1ccccc1 (stereo unspecified),-3.36
4,Cc1cc(NC(=O)c2ccc(F)cc2Br)n(C)n1,-0.9
5,Cc1cc(C)c(Cn2cncn2)cc1CN1CC[C@H](CO)[C@@H](O)C1,-64.63
6,COc1cc(C)c(CN2CCc3nc4ccsc4c(=O)n3CC2)cc1C,36.56
7,CN1C(=O)CC(C(=O)O)C12CCN(c1ccc3cccc(Cl)c3n1)CC2 (stereo unspecified),-1.78
8,NC(=O)N1CCCC1COC(=O)c1ccc(F)cc1Br (stereo unspecified),6.47
9,COc1ccc(CN2CCOC[C@H](Oc3cccnc3)C2)cc1,27.04
10,c1ccc2[nH]c(C3CCN(Cc4nc(C5CC5)no4)CC3)cc2c1,-3.99
11,N#Cc1cccc(N2CCC3(CCC(=O)N(CC4CCCO4)C3)CC2)n1 (stereo unspecified),-41.11
12,Cc1cccc(NCCNc2ccc(C#N)cn2)n1,60.79
13,CC(C)n1cnnc1CNC(=O)CCCOc1ccccc1F,18.74
14,CN(C)c1cc(C(=O)NCC2(c3ccc(F)cc3)CC2)ccn1,87.73
15,COCC(NC(=O)c1ccc[nH]1)c1cccc(C(F)(F)F)c1 (stereo unspecified),11.28
16,Cc1cccc(CNC(Cc2ccsc2)c2nccs2)n1 (stereo unspecified),24.13
17,Cc1cc(NCCOCCS(C)(=O)=O)nc2ccccc12,53.16
18,CCCC(NC(=O)NCc1cccc(N(C)C)n1)c1ccccn1 (stereo unspecified),-40.08
19,Cc1noc(CCCC(=O)N2CCCCC2CNS(C)(=O)=O)n1 (stereo unspecified),30.58
20,Cc1cnn(CC2CCCCN2CC(=O)NCc2ccccn2)c1 (stereo unspecified),16.6
21,CN(Cc1cc(Br)cn1C)C(=O)c1cscn1,30.06
22,Cc1nc(C)n(CC2CN(CCOc3ccc(C#N)cc3)CCO2)n1 (stereo unspecified),50.05

row,Compound,INHIBITION [%]
1,O=C(O)c1ncccc1OCC(F)(F)F,55.73
2,O=C(NCc1ccco1)[C@@H]1CC[C@@H]2[C@@H](CCN2CC2CC2)O1,22.89
3,CCC(CC)C(=O)NCc1cn2cc(Br)ccc2n1,-10.87
4,CCc1ncnc2c1CCN(S(=O)(=O)c1ccccc1)CC2,5.44
5,O=C(C1CCCC1)N1CCOC(c2nc(-c3ncccn3)no2)C1 (stereo unspecified),22.81
6,O=C(Nc1cnn(CCN2CCOCC2)c1)c1ccccc1Cl,28.33
7,c1ncc(-c2cn(CCSc3cnn[nH]3)nn2)cn1,70.58
8,O=C(C1CCCN(C2CCOCC2)C1)N1Cc2ccccc2C1 (stereo unspecified),-45.79
9,CCN1C[C@H]2CCN(C(C)=O)CC[C@H]2S1(=O)=O,59.49
10,CC(c1ccco1)N(C(=O)NCc1ccon1)C1CC1 (stereo unspecified),1.88
11,COc1ccc(F)cc1C(=O)C1CCCN(Cc2cnc(C)s2)C1 (stereo unspecified),72.49
12,COCCCN(C)C(=O)c1cccc(Nc2cnccn2)c1,-5.53
13,CC(C)CS(=O)(=O)CCNC(=O)Nc1cccc2ncccc12,-41.73
14,Cc1ccc2nc(C3CCCN3Cc3csc(C)n3)[nH]c2c1 (stereo unspecified),29.53
15,Cn1cc(CN2CC[C@H]3O[C@H](C(=O)Nc4cnccn4)CC[C@H]32)cn1,-20.89
16,CN(C)CC(=O)N1CCC2(CC(=O)N(c3cccc(C#N)c3)C2)C1 (stereo unspecified),-3.08
17,Cc1nc(CC(=O)N2CCN(CCOc3ccccc3)CC2)cs1,65.5
18,CCn1c(C2CCN(C(=O)c3cc(CC(C)C)on3)CC2)nn(C)c1=O,-5.44
19,CN(C)CC1CN(Cc2nc(-c3ccccn3)no2)CCO1 (stereo unspecified),69.11
20,Cc1ccc(OC2CCN(S(=O)(=O)N(C)C)CC2)nc1,15.75
21,Cc1cc(C)cc(CCC(=O)N(C)CCc2cn[nH]c2)c1,-4.26
22,CCSCC(C)NCc1nc(-c2cccnc2)no1 (stereo unspecified),-15.07

row,Compound,INHIBITION [%]
1,CN(Cc1cccs1)C1CCC[C@@H]2CN(C(=O)c3cccn3C)C[C@H]12 (stereo partly specified),6.33
2,Cn1ccnc1SCCNC(=O)CC1CCc2ccccc21 (stereo unspecified),1.88
3,Cc1cc(F)ccc1S(=O)(=O)N1CCN(C)Cc2ccccc21,26.62
4,O[C@@H]1C[C@@H](c2nc(-c3ccc(OC(F)(F)F)cc3)no2)N(CC2CC2)C1,13.92
5,CN(C)C[C@]12COC[C@H]1CN(C(=O)Cc1ccc3c(c1)OCO3)C2,-2.21
6,COCCc1noc(CNC(=O)C2CC(=O)N(C(C)(C)C)C2)n1 (stereo unspecified),-28.97
7,CC(c1ccc(F)cc1)N1CCN(Cc2nccn2C)CC1 (stereo unspecified),5.09
8,Cc1nnc(SCC(=O)c2cc3c(cc2Cl)NC(=O)C3)s1,-21.29
9,COc1ccc(CC(=O)N2CC[C@H](CO)[C@H](O)C2)c(OC)c1,26.93
10,CS(=O)(=O)NC[C@]12COC[C@H]1CN(Cc1ccc3c(c1)OCO3)C2,-6.8
11,Cc1cccc(-c2nc(CN3CCCC3Cn3cc(C)cn3)no2)c1 (stereo unspecified),1.36
12,c1csc(-c2nc(CN3CCOC(Cn4cncn4)C3)co2)c1 (stereo unspecified),71.48
13,CC(C)c1nn(C)c(N(C)C)c1CNCc1ccc(N(C)C)nc1,-4.43
14,COCCN(Cc1ccncc1)C(=O)C1COc2ccccc2C1 (stereo unspecified),33.9
15,COc1cccc(F)c1-c1nc2c([nH]1)c(C1CC1)nn2C,21.14
16,Cc1oncc1C(=O)N1CC[C@H]2[C@H]1CCN2S(C)(=O)=O,15.36
17,O=C(c1cccc(F)c1)N1CCc2ncc(Cn3cccn3)n2CC1,-39.07
18,CC(CN1CCOCC1)N(Cc1ccccc1)Cc1ccncc1 (stereo unspecified),8.73
19,Cc1nnsc1CN(C)Cc1ccc(C(=O)Nc2sccc2C#N)cc1,67.28
20,CCCC1(CO)CCCN(C(=O)CNC(C)=O)C1 (stereo unspecified),15.27
21,CCNC(=O)CN1CCCC(c2ccc(C(=O)O)cc2)C1 (stereo unspecified),2.06
22,Cc1cccc(NC(=O)N(CCC(F)(F)F)C[C@H](O)CO)c1,-24.88

row,Compound,INHIBITION [%]
1,O=C(NCc1cc[nH]n1)N1CCCCC(N2CCCC2)C1 (stereo unspecified),8.37
2,Cc1cc2c(N)nc(=O)n(CC(=O)Nc3cccc(Cl)c3)c2s1,6.05
3,O=S(=O)(Cc1ccc(Br)cc1)NCCO,17.51
4,COc1cccc2c1N(C(=O)c1ccc(C)nc1)CCC2,0.79
5,CCOCCCNC(=O)C1(C)CCC(=O)N1c1ccccc1F (stereo unspecified),19.99
6,O=C(O)c1cc(-c2ccoc2)cc(S(=O)(=O)N2CCSCC2)c1,7.09
7,Cn1c(=O)oc2cc(Nc3nccnc3C#N)ccc21,9.42
8,CCC(CC)c1cc(CNC(=O)N2CCCC(N(C)C)C2)on1 (stereo unspecified),28.23
9,CC(C)=CCCC(C)CN1CCC(n2cc(CO)nn2)CC1 (stereo unspecified),55.66
10,Cn1ccnc1C1c2nc[nH]c2CCN1Cc1cccnc1 (stereo unspecified),-7.68
11,CC(C)CN1CCCC1c1cc[nH]n1 (stereo unspecified),17.29
12,CC1CCN(c2nc3cn(Cc4cccc(F)c4)c(=O)c-3c[nH]2)CC1,12.59
13,CN(C)C(c1ccccn1)C1CCC(CNC(=O)CC2CCCC2)CC1 (stereo unspecified),0.64
14,O=C(N1CCCC1)N1CCOCC2(C1)CN(c1ccccc1)C(=O)CO2 (stereo unspecified),56.38
15,CC(Cn1cccn1)NCc1csc2c1CCCC2 (stereo unspecified),49.88
16,COCc1cc(CC2(NC3CCCCC3)COC2)no1,-9.98
17,Cc1cccc(CN2CC[C@H]3[C@H]2CCN3Cc2cnn(C)c2)n1,46.68
18,CCOCCN1CCN(Cc2coc(-c3cccc(F)c3)n2)CC1,62.13

# Reference: ChEMBL document CHEMBL4513216, “Probing the Open Global Health Chemical Diversity Library for Multistage-Active Starting Points for Next-Generation Antimalarials” (ACS Infect Dis, 2020)
